# According to PubChem BioAssay (Tox21):
# Results filed as inconclusive are left out. The source made the active and inactive calls. Calls follow the shape of the dose curve; as a rule, active = well fitted cell-killing curve with a large enough effect in the repeat runs; inconclusive = weak or mixed curves, or effect the other way; inactive = no such curve, though single readings can be large or run the other way.
# Test: qHTS assay to identify small molecule antagonists of the vitamin D receptor (VDR) signaling pathway - cell viability counter screen (AID 743225); also: nearly all actives have a fitted effect of over 50% in size
# Details: VDR-bla HEK293T viability, CellTiter-Glo luminescence, 16 h; series mostly up to 61 µM
# Summary of the method: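 HEK293T VDR-bla; cpd + 1a,25-(OH)2D3 3 nM final, 16 h 37C/5% CO2; B/G FRET substrate 2 h RT; then CellTiter-Glo 30 min RT, luminescence.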
row,SMILES,outcome
1,NNc1ccccc1,inactive
2,CN(C)NC(=O)CCC(=O)O,inactive
3,CC(=O)C1CCOC1=O (centres undefined),inactive
4,CN(C)C(=O)C(c1ccccc1)c1ccccc1,inactive
5,CN1C(=O)CCS(=O)(=O)C1c1ccc(Cl)cc1 (centres undefined),inactive
6,Cc1ccc(O)c(C)c1,inactive
7,O=C(O)C1C(C(=O)O)C2(Cl)C(Cl)=C(Cl)C1(Cl)C2(Cl)Cl (centres undefined),inactive
8,Nc1ccc([As](=O)(O)O)cc1,inactive
9,CNC(=O)Oc1cccc2ccccc12,inactive
10,O=[N+]([O-])c1ccc(Cl)c(Cl)c1,inactive
11,CNC(=O)O/N=C/C(C)(C)S(C)(=O)=O,inactive
12,CCCCC(CC)C(=O)Cl (centres undefined),inactive
13,CCNc1nc(Cl)nc(NC(C)C)n1,inactive
14,C=C(C)C(=O)OCC(CC)CCCC (centres undefined),inactive
15,Cc1ccc(N)cc1,inactive
16,Cc1cc(Cl)ccc1OC(C)C(=O)O (centres undefined),inactive
17,Cc1cccc(N)c1C,inactive
18,CCOP(=S)(OCC)Oc1cc(C)nc(C(C)C)n1,inactive
19,Oc1c(Br)cc(Br)cc1Br,inactive
20,Cc1cccc(C)c1N,inactive
21,O=C(O)C(Br)Br,inactive
22,Cc1ccccc1N,inactive
23,CN(C)C(=O)Cl,inactive
24,COC(C)(C)CCCC(C)C/C=C/C(C)=C/C(=O)OC(C)C (centres undefined),inactive
25,Cc1cccc(C)c1NC(=O)CN1CCCC1=O,inactive
26,Oc1ccc(Cl)cc1,inactive
27,CC(C)(C)C(=O)CCl,inactive
28,Nc1cc(Cl)cc(Cl)c1,inactive
29,CSc1nnc(C(C)(C)C)c(=O)n1N,inactive
